Assay outcomes (PubChem BioAssay)
Pf growth 96h – P. falciparum growth inhibition at 96 hours | 320,000 compounds, 6.9% hits | Potency, µM (highest dose often 28.7 µM), usual class: inhibitors | P. falciparum luciferase reporter growth, 96 h
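P. falciparum expressing integrated firefly luciferase, in erythrocytes at 2% hematocrit, 0.05% parasitemia, incubated with compounds 96 h at 37 C, 5% CO2. Growth inhibition read as loss of luminescence; two-generation exposure targets delayed-death apicoplast inhibitors.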
Cycloheximide cs – counter-screen for Shiga toxin inhibitors: cycloheximide protein synthesis inhibition; cell reporter, cycloheximide protein synthesis inhibition counterscreen; max response, %; 300,000 compounds, 12% hits; AID 2314; in the data active = max response mostly above about 13%, no sharp cut-off; inactive = mostly below about 14%; note: read at 38.3 µM for the half of the compounds with a filed dose
HCMV inh – inhibitors of human cytomegalovirus; HFF cells, HCMV-luciferase reporter, 72 h; stronger effect = lower value; activity change, negative = inhibition, % at 57.5 µM; 410,000 compounds, 4.5% hits; in the data active = activity change below about -60%; inconclusive = no clear call, values can overlap the other calls; inactive = above about -39%
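Two-dose cell screen: HFF monolayers treated with compounds and infected with luciferase-expressing HCMV at 1 PFU/cell, 72 h at 37C, then lysed for luciferase measurement.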
Shiga toxin inh – Shiga toxin inhibition. Vero cells, Shiga toxin protein synthesis inhibition reporter. inhibition, % at 38.7 µM. 290,000 compounds, 9.2% hits. AID 2315; in the data active = inhibition mostly above about 28%, no sharp cut-off; inactive = mostly below about 43%
Pf growth 48h – inhibits P. falciparum growth in the first generation, 48 h | P. falciparum luciferase growth in erythrocytes, 48 h | Potency, µM (series often up to 28.7 µM), hits mostly inhibitors | 310,000 compounds, 5.9% hits | AID 504832
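Erythrocytes infected with P. falciparum carrying an integrated firefly luciferase reporter (2% hematocrit, 0.1% parasitemia final) were exposed to compounds in RPMI 1640 with 0.5% Albumax at 37 C, 5% CO2. Growth inhibition was scored as reduced luminescence.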
A number is an active result; i = inactive; ? = inconclusive; nt = no result shown; + = active, no number; [ ] = remark or other dose. Rows were chosen to be rich in hits. Some 20% of all compounds tested hit in one or more screens of this group. Unless noted, calls come from the whole dose curve; as a rule, active = well fitted inhibition curve with a large enough effect; inconclusive = small, poorly fitted or top-dose-only effect, or another doubt; inactive = no such curve, though single readings can be large or run the other way.

SMILES	Pf growth 96h	Cycloheximide cs	HCMV inh	Shiga toxin inh	Pf growth 48h
Nc1ccc2ncccc2c1N	?	28	i	42	?
COC(=O)c1cc2oc(C)cc2n1Cc1ccccc1Cl	nt	nt	i	nt	nt
Cc1cc(C(C)(C)C)ccc1NC(=O)CC(C)(C)CC(=O)O	i	49.0	i	82.1	i
Cc1nn(-c2ccc(C(=O)O)cc2)c(N)c1-c1ccccc1	i	28	i	23	i
COc1cc(/C=N\NC(C)=O)ccc1OC/C=C/c1ccccc1	?	i	i	i	?
O=C(CN1CCN(S(=O)(=O)c2ccccc2)CC1)Nc1ccccc1C(=O)c1ccccc1	4.65µM	i	?	i	13.1µM
O=[N+]([O-])c1ccc2c(c1)nc1n2CCN(C2CCCCC2)C1	i	37	i	49	?
Cc1cccc(OCCCC(=O)Nc2ccc(S(=O)(=O)Nc3onc(C)c3C)cc2)c1C	i	i	i	i	i
COc1ccc(-n2nnnc2C(c2cccs2)N2CCC(n3c(=O)[nH]c4ccccc43)CC2)cc1 (centres undefined)	nt	nt	i	nt	nt
CCOc1cc(CNCCSc2nnnn2C)cc(Br)c1OCc1ccc(F)cc1	10.4µM	i	i	i	?
CCCN1C(=O)C(Cc2nc3ccccc3c(=O)n2-c2ccc(OC)cc2)c2cc(C)ccc21 (centres undefined)	nt	nt	i	nt	nt
COc1cccc(-n2c(=S)[nH]c3ccccc3c2=O)c1	i	i	i	i	?
CC(C)NC(=O)CN1CCC(c2ccccc2)C(O)C1 (centres undefined)	i	i	i	i	i
CCOc1cc(CNCCO)cc(Br)c1OCc1ccc(Cl)cc1Cl	i	i	i	i	8.28µM
CC(=O)Nc1ccccc1C	i	nt	?	nt	i
Cc1cc2n(n1)CCCN2C(=O)Nc1cccc(C)c1C	nt	nt	i	nt	nt
COc1ccc(NC(=O)CCC(=O)NCCO)cc1	i	16	i	45	i
CCCNC(=O)c1ccc(N2CCC3(CC2)CC(c2ccccc2)=NO3)c(N)c1	?	i	i	i	?
O=C(Nc1ccc(F)cc1)Nc1ccc2c(c1)OCO2	i	i	i	i	?
CCOc1ccc(/C=N/NC(=O)c2ccc(CSc3nc4ccccc4[nH]3)cc2)cc1	i	21	?	43	i
Cc1c(C(=O)NCCC2=CCCCC2)cccc1[N+](=O)[O-]	?	34.6	i	94.0	i
COc1cc2ncnc(Nc3ccc4c(c3)OCO4)c2cc1OC	?	i	i	i	nt
CCOC(=O)CSc1ccc(-c2nc3cc(C)c(C)cc3[nH]2)cn1	i	55	i	61	i
CCn1c(SCC(=O)N/N=C/c2ccc(OC)c(OC)c2)nc2ccccc21	i	i	i	i	i
COc1ccc(-c2cn[nH]c2-c2ccc(OCc3ccc([N+](=O)[O-])cc3)cc2O)cc1OC	9.3µM	i	-96	i	10µM
SMILES	Pf growth 96h	Cycloheximide cs	HCMV inh	Shiga toxin inh	Pf growth 48h
Cc1ccc(/C(N)=N/OC(=O)c2ccco2)cc1	i	22	i	+	i
COc1nc(N(c2ccccc2)c2ccccc2)nc(-n2ccnc2)n1	?	i	i	i	12µM
Cc1cc2c(s1)c1cnn(Cc3ccc(-c4ccccc4)cc3)c(=O)c1n2C	nt	i	nt	i	nt
CC(OC(=O)CCc1nc2ccccc2c(=O)[nH]1)C(=O)c1ccc(C(C)(C)C)cc1 (centres undefined)	i	22.3	?	60.0	i
COc1ccc(OC)c(NC(=O)Cn2ccc3ccccc3c2=O)c1	nt	nt	i	nt	nt
CCc1ccc(NC(=O)Cn2c(=O)nc(-c3ccccc3F)c3cc(Cl)ccc32)cc1	nt	nt	i	nt	nt
Oc1ccc(Cl)cc1CNc1cccc2cccnc12	i	i	i	i	?
CCCCC(=O)N(CCOC)c1nnc(-c2ccc(OC)cc2)s1	nt	i	i	i	i
O=C(c1ccc(CS(=O)(=O)c2ccc(Br)cc2)o1)N1CCCCCC1	i	i	?	i	nt
CCOC(=O)c1c(C)n(Cc2ccccc2)c2ccc(OCC(O)CN3C(=O)CNC3=O)cc12 (centres undefined)	nt	i	i	i	?
Cc1cc(N)ccc1-n1c(C)ccc1C	i	i	i	i	7.4µM
Cc1[nH]n2c(=O)cc(-c3ccc([N+](=O)[O-])cc3)nc2c1-c1ccccc1	nt	nt	i	nt	nt
Cc1cc2nc(-c3ccc(SCC(=O)N4CCOCC4)nc3)[nH]c2cc1C	i	33	i	70	i
COc1ccc(CCNc2oc(/C=C/c3cc(OC)c(OC)c(OC)c3)nc2C#N)cc1OC	nt	nt	i	nt	nt
